ANO1 activ: activates or potentiates the mouse TMEM16A chloride channel | Q8BHY3 | HEK293 TMEM16A/YFP-H148Q/I152L, iodide quench fluorescence; stronger effect = lower value | B-score at 10 µM | hit rate 0.3% among 340,000 | AID 623877;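 active = fluorescence-ratio B-score plate-corrected deviation score at least 3 library SD below zero, with starting fluorescence score within 5 deviations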;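 note: channel opened by trigger with iodide after compound preincubation; score built on the fluorescence ratio of max minus min over baseline; more negative score means more quench and so TMEM16A activation or potentiation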
Target sequence (Q8BHY3 whole entry, looked up): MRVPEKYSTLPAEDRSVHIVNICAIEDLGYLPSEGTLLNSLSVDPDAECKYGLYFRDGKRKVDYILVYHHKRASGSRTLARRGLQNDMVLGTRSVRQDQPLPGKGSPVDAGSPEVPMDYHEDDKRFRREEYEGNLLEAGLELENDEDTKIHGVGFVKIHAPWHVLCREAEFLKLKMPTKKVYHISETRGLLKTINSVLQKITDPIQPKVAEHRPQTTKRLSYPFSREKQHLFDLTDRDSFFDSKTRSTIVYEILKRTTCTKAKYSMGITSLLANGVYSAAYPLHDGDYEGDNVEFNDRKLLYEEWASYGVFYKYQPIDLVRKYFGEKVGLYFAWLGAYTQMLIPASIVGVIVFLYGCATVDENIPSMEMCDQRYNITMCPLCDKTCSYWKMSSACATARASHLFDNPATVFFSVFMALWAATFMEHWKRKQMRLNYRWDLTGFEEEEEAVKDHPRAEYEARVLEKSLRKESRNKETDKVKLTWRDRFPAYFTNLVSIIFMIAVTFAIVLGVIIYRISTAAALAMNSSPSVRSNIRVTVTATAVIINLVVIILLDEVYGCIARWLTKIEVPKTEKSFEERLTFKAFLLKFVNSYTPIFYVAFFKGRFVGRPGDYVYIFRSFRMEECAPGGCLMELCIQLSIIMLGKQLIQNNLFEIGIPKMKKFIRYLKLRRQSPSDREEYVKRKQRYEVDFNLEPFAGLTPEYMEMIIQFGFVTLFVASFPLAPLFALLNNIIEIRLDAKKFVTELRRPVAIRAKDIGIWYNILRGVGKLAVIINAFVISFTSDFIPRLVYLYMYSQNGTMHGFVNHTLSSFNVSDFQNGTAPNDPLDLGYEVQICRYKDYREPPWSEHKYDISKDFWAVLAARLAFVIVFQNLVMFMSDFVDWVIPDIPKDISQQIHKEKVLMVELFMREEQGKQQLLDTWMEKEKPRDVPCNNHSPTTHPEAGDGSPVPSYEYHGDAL
CRFBP-R2 agonist: CRF-BP/CRF-R2 complex agonism | HEK293 CRF-R2/CRF-BP, calcium dye fluorescence (FLIPR); percent of saturating CRF peptide response | activation, % at 13.2 µM | hit rate 0.46% among 350,000 | AID 588473;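 active = activation of at least 50%, plus an integration ratio under a set limit after plate pattern correction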;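 note: plate controls were neutral control wells without compound for no effect and CRF at EC100 for full effect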
CRFBP-R2 block: CRF-BP/CRF-R2 complex antagonism; inhibition, % at 11.8 µM; HEK293 CRF-R2/CRF-BP, CRF-induced calcium fluorescence; hit rate 0.59% among 350,000; AID 588475;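 active = inhibition of the ligand-induced calcium signal above about 50% at the single tested concentration, limit read from the data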
MPTP inh: blocks calcium-induced mitochondrial swelling | isolated mouse mitochondria, Ca2+ swelling absorbance, 30 min | inhibition, % at 10 µM | hit rate 1.4% among 360,000;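 active = inhibition of 50% or more, scaled per plate between neutral and stimulator controls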;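 note: 0% = DMSO wells given calcium and 100% = 1 mM EGTA wells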
NR3A LBD binder: modulates the human NR3A ligand-binding domain | NR3A LBD differential scanning fluorimetry, Tm shift; 0% = protein alone, 100% = glycine-bound protein | Tm shift relative to glycine control, % at 25 µM | hit rate 2.5% among 340,000;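 active = melting temperature shift of at least 10% of the positive control shift, at one fixed dose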
TMEM16A inh: inhibitors of mouse TMEM16A calcium-activated chloride channel; Q8BHY3; HEK293 TMEM16A/YFP iodide influx fluorescence, ionomycin; normalized B-score (activity score, 25-100; higher = stronger inhibition) at 10 µM; hit rate 1.2% among 310,000; AID 588511;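 active = ratio plate-corrected score three or more library SD toward inhibition, starting fluorescence score within five deviations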;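 note: score derived from kinetic fluorescence span divided by baseline fluorescence per well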
Active calls of the source: *; i = inactive; / = no result shown. Most compounds without a hit are left out; they make up all but 5.1% or so of the library.

SMILES	ANO1 activ	CRFBP-R2 agonist	CRFBP-R2 block	MPTP inh	NR3A LBD binder	TMEM16A inh
COc1ccccc1OCC(=O)Nc1ccc2c(c1)C(=O)N(CC1CCCO1)C2=O (stereo unspecified)	i	-1	11	0	0	i
NC(=S)Nc1ccc(S(=O)(=O)c2ccc(NC(N)=S)cc2)cc1	i	3	9	-1	23*	i
O=[N+]([O-])c1cccc(-c2cc(-c3cc(Br)ccc3O)[nH]n2)c1	i	-1	-3	19	13*	i
c1cn2cc(CN3CCOCC3)nc2s1	i	0	1	-1	-1	25*
COc1ccc([C@H]2CC(=O)C[C@@H](CCn3cc(C)nn3)O2)cc1	/	/	/	2	/	/
CCC(=O)N(c1nnc(SCC(=O)NN2C(=O)NC3(CCC(C)CC3)C2=O)s1)C1CC1 (stereo unspecified)	i	-1	6	-1	1	/
OC(CN1CCCCC1)Cn1c2ccc(Cl)cc2c2cc(Cl)ccc21 (stereo unspecified)	i	4	-25	-1	-9	i
CC1=NN(c2nc(-c3ccc(C)cc3)cs2)C(=O)C1N=Nc1ccc(C(N)=O)cc1 (stereo unspecified)	-16*	1	16	4	27*	i
CCCN1CCc2c(sc(NC(=O)c3ccc(S(=O)(=O)N4CCCC4)cc3)c2C(N)=O)C1	i	62*	-54	0	1	i
CCOC(=O)C1=C(Cc2ccc(OC)cc2)C(=O)c2ccccc2C1=O	i	61*	-92	15	-4	/
CN1CCN(c2oc(Cc3cccc4ccccc34)nc2C#N)CC1	i	0	1	0	-2	i
COc1ccc(N(CC(=O)N/N=C/c2ccc3c(c2)OCO3)S(=O)(=O)c2ccc(NC(C)=O)cc2)cc1	i	1	54*	0	-7	i
CCOC(=O)CSC1=Nc2ccccc2C2=NC(CC(=O)NCc3ccccc3)C(=O)N12 (stereo unspecified)	i	-1	5	0	-1	i
Cc1ccc(C(=O)C2C(=O)c3ccccc3C2=O)cc1	i	-1	26	1	-1	i
Cc1cc(NC(=O)Cn2nc3c(cc2=O)CCCC3)ccc1Br	i	0	55*	0	0	i
CCCn1c(=S)[nH]c2cc(C(=O)N3CCN(c4ccc(F)cc4)CC3)ccc2c1=O	/	0	-3	0	/	/
Cc1ccc(OCCNC(=O)c2cc(C3CC3)nc3c2cnn3C(C)C)cc1	i	1	8	0	-5	/
CCOC(=O)c1ccc(NC(=O)c2ccccc2[N+](=O)[O-])cc1	i	-5	20	0	2	i
Cc1cc(C)cc(OCC(=O)NN2C(=O)c3ccccc3C2=O)c1	i	1	-1	-1	0	i
CNc1cc(C)c(C#N)c2nc3ccccc3n12	i	-2	15	1	-1	i
COc1ccc(NC2=CC(=O)CC(C)(C)C2)cc1	i	0	15	0	15*	i
CN(Cc1ccccc1)C(=O)c1ccc(NC(=O)Cc2cccc(NC(=O)C3CCCN(C(=O)C4CCCCC4)C3)c2)cc1 (stereo unspecified)	i	5	0	0	1	/
O=C1NN(c2ccc(F)c(Cl)c2)C(=O)/C1=C\c1cccc(OC(=O)c2cccs2)c1	i	1	-10	-1	24*	i
COCCn1c(=NC(=O)c2sc3ccccc3c2Cl)sc2cc(S(N)(=O)=O)ccc21	i	4	-58	-2	23*	i
COc1ccc2c(c1)c(CC(=O)NCc1cc([N+](=O)[O-])ccc1O)c(C)n2C(=O)c1ccc(Cl)cc1	i	1	-2	27	24*	100*
SMILES	ANO1 activ	CRFBP-R2 agonist	CRFBP-R2 block	MPTP inh	NR3A LBD binder	TMEM16A inh
CS(=O)(=O)N1CCN(c2ccccc2NC(=O)Nc2cccc(Cl)c2)CC1	i	5	-21	5	12*	i
C(=C\c1ccc2ccccc2n1)/c1ccccc1	i	-1	7	1	-20	i
COc1ccc(-n2[nH]c3c(cnc4ccccc43)c2=O)cc1	/	/	/	-1	/	/
CN1/C(=C\C(=O)c2cccc([N+](=O)[O-])c2)Sc2ccccc21	i	0	-4	1	12*	i
CCC(c1nnc(SCC(=O)Nc2c(F)cccc2F)n1Cc1ccccc1)N(C)C (stereo unspecified)	i	-3	60*	0	2	i
O=C1NC(=O)C2(N1)C(=O)c1cccc3cccc2c13 (stereo unspecified)	/	85*	-42	-1	/	/
Cc1ccc(NC(=O)c2c(C(F)(F)F)nn(C)c2SCc2ccc(Cl)cc2)cc1C	i	14	19	36	-12	i
COCCn1c(-c2ccc(OC(F)(F)C(F)C(F)(F)F)cc2)nc2c1c(=O)[nH]c(=O)n2CC(C)C (stereo unspecified)	i	1	-3	-4	-1	100*
Cc1cccc(C)c1N1C(=O)c2ccccc2NC(=O)C1C(=O)NCc1ccco1 (stereo unspecified)	/	/	/	7	/	/
O=[N+]([O-])c1cccc(NN=Nc2ccccc2)c1	i	-3	-9	0	4	i
CC(=O)c1sc(N/N=C\c2ccc(Br)cc2)nc1C	i	11	-30	13	16*	i
NC(=O)c1ccc(NCC2COc3ccccc3O2)c([N+](=O)[O-])c1 (stereo unspecified)	i	-5	92*	0	0	i

Screens (PubChem)
